Bioassay records as filed in PubChem.
APP transl inh: APP translation inhibition; SH-SY5Y APP 5'UTR-luciferase reporter, luminescence; inhibition, % at 2 µM; 0.82% of 190,000 active;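 active = inhibition above a set limit, derived from the sample mean plus 3 SD, cut at about 45% in these data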
Ba/F3 V617F tox: loss of viability in JAK2V617F-driven Ba/F3 cells | Ba/F3 EpoR-JAK2V617F viability, ATP luminescence | 1.1% of 220,000 active | inhibition, % at 5.6 µM;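 active = inhibition above the campaign mean plus 3 SD over all tested compounds, cut at about 24% in these data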;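 also: cytokine-independent growth of Ba/F3 cells driven by EpoR plus mutant JAK2; 0% = DMSO-treated cells and 100% = JAK inhibitor I control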
BaF3 parental: reduces parental Ba/F3 cell viability, JAK2V617F counter-screen. CellTiter-Glo ATP luminescence. inhibition, % at 5.6 µM. 1.1% of 220,000 active. AID 1486;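 active = inhibition above a per-campaign cutoff, the mean inhibition of all tested compounds plus 3 SD, cut at about 27% in these data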;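 also: 0% = DMSO wells and 100% = JAK Inhibitor I control wells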
KLF5 inh: kruppel-like factor 5 inhibition; DLD-1 KLF5 promoter-luciferase reporter, luminescence; inhibition, % at 5 µM; 0.23% of 290,000 active;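 active = inhibition above a per-plate limit of that plate's mean compound inhibition plus 3 SD, cut at about 60% in these data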;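 also: 0% = DMSO wells and 100% = LY294002 at 200 µM; higher means less KLF5 promoter-driven luciferase light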
aSyn UTR inh: 5' untranslated region of α-synuclein, MLPCN primary screen; alpha-synuclein 5'UTR reporter, inhibitor activity; 0.82% of 300,000 active; inhibition, % (tested at 7.5 µM); in the data active = inhibition above about 60%;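 also: H4 neuroglioblastoma cells stably carrying SNCA 5'UTR luciferase fusion; 0% = DMSO wells and 100% = positive control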
IEC-6 tox: IEC-6 cytotoxicity, counter-screen for KLF5 inhibitors; inhibition, % at 5 µM; AID 1825; 0.78% of 290,000 active; luminescence viability; in the data active = inhibition above about 22%;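 also: 0% = plate median of test compound wells and 100% = cytotoxic reference compound wells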
The depositor's hits bear a star; · = not tested or not shown. Rows were chosen to be rich in hits. Some 2.1% of all compounds tested hit in one or more screens of this group.

SMILES	APP transl inh	Ba/F3 V617F tox	BaF3 parental	KLF5 inh	aSyn UTR inh	IEC-6 tox
N/C(=N\OC(=O)c1ccccc1Cl)c1ccccn1	-123.3	10.9	15.3	-22.8	84.4*	10.9
OCc1nc2ccccc2n1Cc1c(F)cccc1Cl	·	-4.5	1.4	-7.5	-18.6	-0.6
Cn1c2ccccc2c2nnc(SCC(N)=O)nc21	·	·	·	-16.3	3.4	0.0
COc1cc(/C=C(/C#N)c2nc3ccccc3[nH]2)ccc1OCC(=O)Nc1ccccc1C(C)C	4.8	-0.6	5.6	1.9	103.5*	-2.4
COc1ccc(S(=O)(=O)N2CCOCC2)cc1NC(=O)CCNC(=O)c1ccc(Br)cc1	·	·	·	·	76.6*	·
CCOc1cc(N2CCOCC2)c(OCC)cc1NC(=O)c1cc(-c2ccco2)nc2ccccc12	48.8*	0.7	7.7	-11.7	113.9*	1.5
COC(=O)c1c(-c2ccc(C)cc2)csc1NC(=O)c1c(-c2ccccc2)noc1C	-9.6	-1.2	4.7	-14.4	67.9*	-6.5
CCCCn1c(O)c(/C=C2\C=NN=C2c2ccccc2)sc1=S	7.0	-3.1	1.1	-40.0	12.5	-4.1
CCOC(=O)/C(=N/Nc1ccc(C)cc1)S(=O)(=O)c1ccc(Cl)cc1	62.9*	-0.9	5.8	0.6	-141.9	4.4
Cc1ccc(-c2c[n+]3c(n2-c2ccccc2)SCC3)cc1	·	79.1*	64.3*	0.4	1.1	11.4
Cc1oc2c(CN3CCCCC3C)c(O)ccc2c(=O)c1-c1ccc(Br)cc1 (centres undefined)	·	·	·	-5.9	-4.5	0.4
NC(=O)C(=O)N/N=C/c1c(F)c(F)c(F)c(F)c1F	3.3	0.8	-0.4	-31.6	-34.1	9.8
c1ccc(CN2CCN(c3nc(-c4ccccn4)nc4ccccc34)CC2)cc1	-7.7	-1.4	-1.1	-24.1	-0.4	7.3
O=S(Cc1ccc(Br)cc1)Cc1nnc(SCc2ccc(Br)cc2)n1-c1ccccc1 (centres undefined)	14.7	14.8	33.8*	17.0	10.3	7.3
COc1ccccc1-n1c(-c2ccccc2)c[n+]2c1CCc1ccccc1-2	13.4	101.3*	78.9*	20.4	5.8	23.9*
CCN(CC)CCSc1nnc2c3ccccc3n(Cc3ccccc3)c2n1	·	29.4*	48.8*	-2.9	-16.9	5.0
CCn1c2ccccc2c2cc(/C=N/NC(=O)c3ccccc3C)ccc21	79.4*	1.7	10.0	-16.8	-0.5	3.5
OC1(c2cccs2)CN(c2ccc(Cl)cc2)C2=[N+]1CCCC2 (centres undefined)	13.7	16.7	32.2*	-45.2	-17.5	0.7
CC(=O)N1CCC(C(=O)NC2CCCc3c2cnn3-c2cc(F)cc(F)c2)CC1 (centres undefined)	·	·	·	-14.5	-8.9	-4.1
CC(C)(C)c1ccc(C(=O)CCCSC2=C(C#N)C(c3ccco3)C3=C(CCCC3=O)N2)cc1 (centres undefined)	-24.6	6.1	9.6	-5.8	·	0.3
O=C1C=C(c2ccccc2)CC(c2cccs2)C1n1cnc([N+](=O)[O-])c1 (centres undefined)	2.9	1.0	2.9	-12.1	28.2	8.4
O=C(Nc1cccnc1Cl)c1ccc(S(=O)(=O)N2CCCCCC2)cc1	90.0*	-0.1	4.3	-18.1	16.4	-1.8
CC(C)(C)c1cc(CCC(=O)NCc2ccccn2)cc(C(C)(C)C)c1O	·	·	·	-7.8	-35.4	0.6
Cc1oc(C(=O)Nc2ccc(O)cc2)cc1COc1ccccc1	-13.5	9.0	37.2*	-10.1	·	5.0
O=C(OCCN1C(=O)c2cccc3c(N4CCOCC4)ccc(c23)C1=O)c1ccc(Cl)cc1Cl	94.1*	-3.2	0.1	-11.3	99.1*	-3.4
SMILES	APP transl inh	Ba/F3 V617F tox	BaF3 parental	KLF5 inh	aSyn UTR inh	IEC-6 tox
CC(C)(CO)NCc1cccc(OCc2ccc(Cl)cc2)c1	-12.4	2.6	4.4	-10.9	-15.7	-7.6
O=C(N/N=C/c1cccs1)c1n[nH]c2c1CCC2	-5.6	0.4	0.3	-71.0	67.9*	7.2
CC(=O)c1ccc(N2CCN(C(=S)Nc3cccc(F)c3)CC2)cc1	-8.0	41.4*	30.3*	-15.7	12.5	-2.6
O=C(/C=C/c1cccc([N+](=O)[O-])c1)n1cnc2ccccc21	50.6*	-0.6	1.2	-15.4	-41.2	2.3
COc1ccc(Nc2oc(COc3ccc(OC)cc3)nc2C#N)cc1	4.2	-3.5	-1.6	4.3	77.9*	1.1
CCCCCc1ccc(OCCCC[n+]2cccc(C)c2)c(CCCCC)c1	14.2	102.0*	95.0*	26.4	22.6	21.1
CCCN(CCC)S(=O)(=O)c1ccc(C(=O)Nc2ccc(S(=O)(=O)Nc3nnc(CC)s3)cc2)cc1	·	·	·	-33.0	21.2	-3.3
CC(=O)Nc1nc2cc3c(cc2s1)OCO3	-56.6	7.5	9.2	-102.3	-99.8	0.2
Cc1ccc(C2(O)CN(c3ccccc3)C3=[N+]2CCS3)cc1 (centres undefined)	-21.5	6.2	22.7	-16.2	-12.2	1.7
CCC1=Nc2cc(C(=O)O)ccc2Sc2ccccc21	-8.5	-6.0	4.6	11.2	6.7	-4.0
C=CCn1c(SCc2c(C)noc2C)nc2sc3c(c2c1=O)CCCCC3	0.5	3.6	5.7	2.8	64.7*	-1.7
CCOc1ccc(S(=O)(=O)n2cnc3cc(C)c(C)cc32)cc1	2.9	39.8*	50.5*	-26.0	0.1	8.1
COc1ccc(/C=C2/CCc3ccccc3C2=O)cc1OC	-100.8	0.4	6.0	-6.1	-18.2	-2.5
Cc1cc(C)c(C(=O)N(C)C2CCCN(Cc3ccccc3F)C2)o1 (centres undefined)	·	·	·	-19.7	8.7	6.9
CC(=O)C1=NN(c2ccccc2)C(c2cccs2)N1c1ccc(N(C)C)cc1 (centres undefined)	-10.3	81.5*	70.4*	-87.3	2.2	7.9
Nc1c(C(=O)Nc2nc3ccccc3s2)sc2nc(-c3cccs3)ccc12	-109.7	-4.1	-1.7	-71.1	105.7*	2.2
O=C(N/N=C\c1c(O)ccc2ccccc12)c1ccc(S(=O)(=O)N2CCCCC2)cc1	85.8*	-3.2	8.9	-9.2	114.4*	-3.9
CCc1ccc(-c2cn3nc(C)c(C)nc3n2)cc1	-2.0	-1.5	8.6	-129.4	87.0*	-2.9
CCOc1ccc(C(O)(CCC(C)C)C(CN2CCOCC2)c2ccccc2)cc1 (centres undefined)	·	·	·	-16.1	20.9	-2.9
N=c1n(Cc2ccccc2)c2ccccc2n1Cc1ccccc1	-2.8	3.6	0.3	-2.9	5.3	8.9
COc1ccc(C(=O)CCC(=O)N2CCN(c3ccccc3)CC2)cc1	·	·	·	-6.2	-19.4	-2.8
COc1cccc(-c2c(C(=O)N/N=C(\C)c3cccnc3)nnn2-c2nonc2N)c1	·	·	·	-24.7	1.2	-6.7
COc1ccc(/C=N/Nc2nncc3ccccc23)cc1	-188.4	0.0	6.7	-91.0	67.1*	-1.0
C/C(=N\NC(=O)CSCc1ccccc1Cl)c1cc(O)ccc1O	54.1*	16.1	-3.2	-3.2	61.8*	-1.7
CCC1CCCCN1CCCNC(=O)Cn1c2ccccc2c2nc(=O)cc(C)n21 (centres undefined)	·	·	·	-17.1	-138.9	0.0
CCCCCN(C(=O)CCC(=O)OCC(=O)c1ccc(CCC)cc1)c1c(N)n(CCCC)c(=O)[nH]c1=O	·	·	·	·	24.6	·
COc1cc2c(c(OC)c1OC)C(=O)CC2	·	-1.4	-1.9	-27.9	6.8	1.8
